High-throughput results as filed in PubChem BioAssay.
This is a sample that favours compounds with a hit; in the whole collection about 10% have one here.
Six1-Eya2 blk: qHTS Assay for Inhibitors of the Six1/Eya2 Interaction. Homeobox protein SIX1 (Homo sapiens) + Protein phosphatase EYA2 (Homo sapiens), …. AlphaScreen GST-Six1/His-Eya2 binding, biochemical; stronger effect = lower value. activity change, % (no concentration beside the values). 360,000 compounds, 0.56% hits. AID 651725, 2012; in the data active = activity change below about -65%; inconclusive = mostly about -30% to -63%; also: % is scaled to controls: 0 for no effect and ±100 for the full control effect
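Compounds are tested against tagged Six1 and Eya2 proteins bridged by glutathione donor and nickel acceptor beads; after a one-hour incubation at 37 °C without light, AlphaScreen emission is recorded.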
HP1b binding inh: HTS for Inhibitors of HP1-beta Chromodomain Interactions with Methylated Histone Tails; AlphaScreen HP1-beta / biotin-H3K9me3 peptide binding; Potency, µM (titrated, usually from 114 µM), inactives show at the top dose activity change, negative = inhibition, most hits filed as inhibitors; 390,000 compounds, 0.56% hits; AID 540317, 2011; also: potency is read from the fitted curve at half-maximal effect; nearly all actives have a fitted effect of over 70% in size
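HP1-beta protein (50 nM final) preincubated 30 min at room temperature with biotinylated H3(1-18)K9me3 peptide (50 nM) in PBS pH 7.4, 0.01% Tween-20, then compound added for 30 min. AlphaScreen streptavidin donor/nickel chelate acceptor beads (10 ug/mL final), 30 min dark, luminescence read.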
JMJD2A Tudor: qHTS Assay for Inhibitors of JMJD2A-Tudor Domain. Potency, µM (top dose mostly 114 µM), inactives show at the highest dose activity change, negative = inhibition, hits mostly inhibitors. Lysine-specific demethylase 4A (Homo sapiens), O75164. AID 504339, 2011. AlphaScreen JMJD2A-Tudor / H3K4me3 peptide binding. 390,000 compounds, 4.4% hits; also: potency is read from the fitted curve at half-maximal effect; % is scaled to controls: 0 for no effect and ±100 for the full control effect; nearly all actives have a fitted effect of over 50% in size
BAZ2B inh: qHTS Assay for Inhibitors of BAZ2B | AlphaScreen BAZ2B-H3K14Ac peptide displacement | Bromodomain adjacent to zinc finger domain protein 2B (Homo sapiens), Q9UIF8 | Potency, µM (titrated, usually from 114 µM), for the others: at the top dose activity change, negative = inhibition, actives largely listed as inhibitors | 360,000 compounds, 4.4% hits; also: potency is read from the fitted curve at half-maximal effect; % is scaled to controls: 0 for no effect and ±100 for the full control effect; nearly all actives have a fitted effect of over 60% in size
Target sequence (Q9UIF8 whole entry, looked up, the tested form may be a part): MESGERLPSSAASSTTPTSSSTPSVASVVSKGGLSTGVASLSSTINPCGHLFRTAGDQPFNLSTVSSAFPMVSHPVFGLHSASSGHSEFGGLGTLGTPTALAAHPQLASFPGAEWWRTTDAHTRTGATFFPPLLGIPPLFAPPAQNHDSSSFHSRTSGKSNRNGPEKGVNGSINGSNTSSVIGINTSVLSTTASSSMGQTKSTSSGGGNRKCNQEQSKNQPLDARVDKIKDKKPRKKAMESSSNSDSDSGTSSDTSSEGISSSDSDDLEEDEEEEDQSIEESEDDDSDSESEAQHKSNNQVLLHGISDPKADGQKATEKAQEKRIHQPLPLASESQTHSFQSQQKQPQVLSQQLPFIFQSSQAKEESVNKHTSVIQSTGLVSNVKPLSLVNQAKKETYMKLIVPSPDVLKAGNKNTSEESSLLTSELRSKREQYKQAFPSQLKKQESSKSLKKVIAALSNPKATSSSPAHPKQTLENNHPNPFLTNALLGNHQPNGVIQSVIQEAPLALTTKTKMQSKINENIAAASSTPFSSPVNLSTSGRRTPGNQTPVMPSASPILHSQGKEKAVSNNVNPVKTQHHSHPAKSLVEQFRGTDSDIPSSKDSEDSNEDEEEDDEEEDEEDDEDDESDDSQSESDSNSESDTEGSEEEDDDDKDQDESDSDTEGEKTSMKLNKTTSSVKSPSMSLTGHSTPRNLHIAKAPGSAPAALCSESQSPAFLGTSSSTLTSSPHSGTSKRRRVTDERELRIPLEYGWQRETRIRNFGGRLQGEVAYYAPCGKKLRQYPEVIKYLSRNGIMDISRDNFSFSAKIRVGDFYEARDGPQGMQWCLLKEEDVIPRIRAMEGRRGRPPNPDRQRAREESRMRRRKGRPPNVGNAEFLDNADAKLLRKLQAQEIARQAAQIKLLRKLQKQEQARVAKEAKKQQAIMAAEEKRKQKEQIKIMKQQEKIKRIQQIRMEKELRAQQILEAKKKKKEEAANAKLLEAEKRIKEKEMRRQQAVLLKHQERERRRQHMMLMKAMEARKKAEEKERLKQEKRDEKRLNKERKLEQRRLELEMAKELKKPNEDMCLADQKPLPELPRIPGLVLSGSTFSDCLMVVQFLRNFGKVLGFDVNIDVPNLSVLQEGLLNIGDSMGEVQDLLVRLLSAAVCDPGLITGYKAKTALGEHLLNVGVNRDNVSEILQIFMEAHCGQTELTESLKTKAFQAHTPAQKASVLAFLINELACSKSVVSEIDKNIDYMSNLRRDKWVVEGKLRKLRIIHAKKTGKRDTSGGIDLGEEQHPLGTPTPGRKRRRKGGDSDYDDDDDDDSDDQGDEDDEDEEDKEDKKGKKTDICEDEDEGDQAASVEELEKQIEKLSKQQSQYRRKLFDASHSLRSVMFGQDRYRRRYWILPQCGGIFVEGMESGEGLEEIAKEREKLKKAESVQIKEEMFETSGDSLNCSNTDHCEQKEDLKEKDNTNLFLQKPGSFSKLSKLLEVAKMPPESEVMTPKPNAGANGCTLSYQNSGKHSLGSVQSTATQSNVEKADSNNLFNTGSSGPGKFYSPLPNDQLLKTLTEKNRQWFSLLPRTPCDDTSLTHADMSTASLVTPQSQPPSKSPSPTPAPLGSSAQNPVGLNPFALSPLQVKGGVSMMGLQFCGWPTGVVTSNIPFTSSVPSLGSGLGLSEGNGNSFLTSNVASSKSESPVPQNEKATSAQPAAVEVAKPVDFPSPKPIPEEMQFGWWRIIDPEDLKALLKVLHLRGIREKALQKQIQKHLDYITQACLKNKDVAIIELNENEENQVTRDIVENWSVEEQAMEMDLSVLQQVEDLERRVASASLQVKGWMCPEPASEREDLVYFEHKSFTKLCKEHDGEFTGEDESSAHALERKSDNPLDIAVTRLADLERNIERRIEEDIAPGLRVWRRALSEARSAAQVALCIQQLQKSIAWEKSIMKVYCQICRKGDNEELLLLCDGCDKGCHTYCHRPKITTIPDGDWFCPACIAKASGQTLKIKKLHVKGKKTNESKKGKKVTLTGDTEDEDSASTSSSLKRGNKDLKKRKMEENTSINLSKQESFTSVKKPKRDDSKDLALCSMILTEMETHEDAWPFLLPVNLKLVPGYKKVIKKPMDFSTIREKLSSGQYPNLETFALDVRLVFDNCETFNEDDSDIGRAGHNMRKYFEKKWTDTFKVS
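AlphaScreen displacement of biotin-H3(5-23)K14Ac peptide (50 nM final) from BAZ2B (50 nM final) in PBS pH 7.4, 0.01% Tween-20; complex preformed 30 min RT, then compounds (top 110 uM) 30 min RT, beads 20 min dark.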
CtBP-E1A blk: qHTS Assay for Inhibitors of the CtBP/E1A Interaction. AlphaScreen GST-E1A/His-CtBP binding, 1536-well; stronger effect = lower value. 340,000 compounds, 0.49% hits. activity change, % (no concentration beside the values). CtBP / adenovirus E1A interaction (AlphaScreen); in the data active = activity change below about -65%; inconclusive = mostly about -30% to -63%; also: % is scaled to controls: 0 for no effect and ±100 for the full control effect
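Steps: dispense buffer (Tris pH 8.0, NaCl 300 mM, TCEP 1 mM, BSA, Tween 20); add 5X protein mix (GST-E1A, His-CtBP, 125 nM each); pin 23 nL compound; 2 h at 37 °C, dark; add 5X beads (50 ug/mL); 1 h; read.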
G9a inh: qHTS Assay for Inhibitors of Histone Lysine Methyltransferase G9a. Histone-lysine N-methyltransferase EHMT2 (Homo sapiens), Q96KQ7. G9a H3K9 monomethylation, AlphaScreen, 2 h. Potency, µM (series often up to 102 µM), inactives show at the top dose activity, negative = inhibition, actives largely listed as inhibitors. 350,000 compounds, 8.8% hits; also: potency is read from the fitted curve at half-maximal effect; % is scaled to controls: 0 for no effect and ±100 for the full control effect; nearly all actives have a fitted effect of over 75% in size
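AlphaScreen detection with an anti-monomethyl H3K9 antibody quantified product after a 2 h room-temperature reaction containing 500 nM biotinylated H3K9 peptide, 20 µM SAM and 20 nM enzyme, which had been preincubated 15 min with compound.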
Starred values were filed as active, the others as inactive; ? = inconclusive; · = no result given; [ ] = another dose, or the depositor's remark. Unless noted, calls follow the shape of the dose curve; as a rule, active = well fitted inhibition curve with a large enough effect; inconclusive = small, poorly fitted or top-dose-only effect; inactive = no such curve, though single readings can be large or run the other way.

SMILES | Six1-Eya2 blk | HP1b binding inh | JMJD2A Tudor | BAZ2B inh | CtBP-E1A blk | G9a inh
CCOc1ccc(-n2c(C)cc(/C=N/Nc3nc(C)cc(=O)[nH]3)c2C)cc1 | -11 | 9% | ? | -27% | -6 | ?
CC1Cc2cc(S(=O)(=O)N3CCN(c4ccccc4F)CC3)ccc2N1C(=O)C1CCC1 (stereo not given) | · | 5% | -21% | -3% | · | -10%[59 µM]
O=C(N/N=C\c1c(O)ccc2ccccc12)c1cncc(Br)c1 | ? | 68% | 56µM* | 35µM* | ? | 16%
COc1cccc(-c2nnc(SCC(=O)Nc3cc(C)on3)n2C)c1 | 4 | 17% | -4% | -2% | 4 | 50µM*
CC(=O)Nc1nonc1-c1nnc(SCc2ccc(F)cc2)n1C | · | 46% | 9% | -2% | · | 3%[59 µM]
Clc1ccccc1-c1nccc(NCc2cccs2)n1 | · | · | · | · | · | 9%[0.501 µM]
CN(C)c1ccc(/C=C(\NC(=O)c2ccccc2)C(=O)NCCCN2CCOCC2)cc1 | 0 | -2% | -14% | -11% | 18 | ·
COc1ccc(N2C(N)=C(C#N)C(c3cccnc3)C3=C2CC(C)(C)CC3=O)cc1 (stereo not given) | 9 | 44% | -22% | -4% | 8 | 11µM*
CC(=O)C1=C(O)C(=O)N(CCC(=O)O)C1c1ccccc1[N+](=O)[O-] (stereo not given) | 17 | 3% | -26% | ? | -3 | -24%[59 µM]
O=S(=O)(c1ccc(F)cc1)N1CCN(c2nc(-c3ccccc3)nc3cc(Cl)ccc23)CC1 | · | 15% | -12% | · | · | ·
COCCNc1nc(-c2ccccc2OC)nc2ccccc12 | · | · | · | · | · | 4%[0.501 µM]
COc1ccc(-c2ccc(CCC(=O)O)n2NC(=O)c2cccs2)cc1 | 2 | -3% | -27% | -23% | 1 | 14µM*
COCCN(C(=O)CSc1nnc(-c2ccc(F)cc2)n1N)c1c(N)n(CC(C)C)c(=O)[nH]c1=O | 0 | · | · | · | 2 | ·
COc1ccc(C(=O)NC(=S)N2CCC(C)CC2)cc1 | 3 | 19% | -12% | -20% | 1 | 16µM*
Cc1cccc(C(=O)Nc2nnc(C3=COCCO3)o2)c1 | -28 | 23% | 40µM* | 7.9µM* | 0 | 7%
Oc1ccccc1CN1CCN(C(O)(c2ccccc2)c2ccccc2)CC1 | -7 | 2% | -17% | 50µM* | -5 | 35µM*
COCCNC(=O)C1CCC(Cn2c(=S)[nH]c3ccccc3c2=O)CC1 (stereo not given) | -7 | 47% | 79µM* | -3% | -8 | ?
O=C(Nc1ccc(C(=O)N2CCCCC2)cc1)c1nsc2ccccc12 | · | 29%[57 µM] | -10% | 3% | · | 9%[59 µM]
Clc1ccc(Cl)c(OCCCCN2CCCCC2)c1 | -9 | ? | 32µM* | ? | -16 | 8.9µM*
Cc1ccc(S(=O)c2snnc2C)cc1 (stereo not given) | 7 | 24% | -15% | 0% | 6 | -4%
Cc1cc2c(s1)c1cnn(Cc3cc(C(F)(F)F)ccc3F)c(=O)c1n2C | · | · | -29% | · | · | ·
CC1=C([N+](=O)[O-])C(c2ccccc2)C2=C(N1)c1ccccc1C2=O (stereo not given) | ? | ? | 25µM* | 35µM* | -30 | 10µM*
CC(=O)NC1C(=O)N(CCN2CCOCC2)c2ccc(C)cc21 (stereo not given) | -23 | ? | 7.1µM* | 5µM* | · | 20µM*
Cc1cccc(N2CCN(C(=O)C3CCN(S(=O)(=O)Cc4ccccc4)CC3)CC2)c1C | · | 17% | -10% | 0% | · | -30%[59 µM]
COCCn1c(SCC(=O)NCC(c2ccccc2)N(C)C)nc2sc3c(c2c1=O)CCC3 (stereo not given) | -4 | 13% | -20% | · | 0 | ·
SMILES | Six1-Eya2 blk | HP1b binding inh | JMJD2A Tudor | BAZ2B inh | CtBP-E1A blk | G9a inh
C/C(O)=C\c1nc2ccccc2oc1=O | 0 | -13% | -13%[11.4 µM] | -7% | -1 | ?
Cc1ccc(-c2nn(-c3ccccc3)cc2CN(Cc2ccccc2)C(=O)c2ccco2)o1 | ? | -37% | 56µM* | 32µM* | -17 | 32µM*
O=C(NCc1ccccc1Cl)c1cccc(C(F)(F)F)c1 | 15 | 41% | 17% | 20% | 6 | 45µM*
Cc1nc(C(=O)NNC(=O)c2ccc(Cl)cc2)cs1 | 6 | 24% | -10% | 1% | -7 | ?
CCC(C)NC(=S)Nc1ccc(F)cc1 (stereo not given) | 5 | 41% | 11% | 3% | 2 | 50µM*
CCCOC(=O)c1c(NC(=O)C2CCCO2)sc(C(=O)OC)c1C (stereo not given) | -1 | ? | ? | -6% | -27 | 3.5µM*
O=[N+]([O-])c1ccc(C(O)CN2CCN(C/C=C/c3ccccc3)CC2)cc1 (stereo not given) | 9 | 3%[57 µM] | -25% | -7% | -4 | -5%
O=C(Nc1nnc(S(=O)(=O)N2CCCc3ccccc32)s1)c1ccccc1Br | · | 44% | 0% | -16% | · | -29%[59 µM]
Cc1[nH]n(C(N)=S)c(=O)c1N=Nc1cccc(Cl)c1 | -9 | -1% | -26% | -4% | 3 | 40µM*
O=C(NCc1ccco1)c1cccc(NS(=O)(=O)c2cccc(F)c2)c1 | 5 | 26% | -8% | -27% | 21 | -11%[59 µM]
O=C(COc1ccccc1)Nc1nnc(SCc2cc(=O)n3cc(Cl)ccc3n2)s1 | · | 18%[57 µM] | -12% | 3% | · | 2%[59 µM]
CCOc1ccc(OCCC(=O)NNC(=O)c2cc(OC)c(OC)c(OC)c2)cc1 | -9 | 3% | -21% | -21% | 3 | 79µM*
CN1CCc2nc3sc(C(=O)C45CC6CC(CC(C6)C4)C5)c(N)c3cc2C1 | 10 | -77% | -26% | ? | 1 | 2.2µM*
O=S(=O)(c1cc(Cl)ccc1Cl)N1CCNCC1 | 0 | 18% | -19% | 10% | 5 | 12%
Cc1c(C)n(CCc2ccccc2)c2ncnc(NCCO)c12 | -16 | -22% | -32% | ? | · | -31%[2.33 µM]
CCCCCCC1(C)NC(=O)N(C(C)C(=O)Nc2ccc(N3CCOCC3)cc2)C1=O (stereo not given) | -1 | 22% | -26% | 7% | · | 17%[12.7 µM]
CCn1c(=O)n(-c2ccc3c(c2)OCO3)c2nc(-c3cc(OC)ccc3OC)nc(C(N)=O)c21 | · | 17% | -20% | ? | · | 19%[59 µM]
O=[N+]([O-])c1cccc(/C=N/Nc2nc(NCc3ccccc3)nc(N3CCOCC3)n2)c1O | -94* | -7% | 20µM* | -24% | -67* | ?
C/C(=N/NC(=O)c1ccc(C)s1)c1cccnc1 | -11 | 24% | 35µM* | -29% | -28 | ?
